# Source: PubChem BioAssay
# Pf growth 48h: inhibits P. falciparum growth in the first generation, 48 h; P. falciparum luciferase growth in erythrocytes, 48 h; 5.9% of 310,000 active; AID 504832; Potency, µM (doses to about 28.7 µM), hits mostly inhibitors
#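 In quantitative HTS format, infected erythrocytes bearing luciferase-reporter parasites were treated for a single generation at 37 C. Luminescence after adding detection reagent served as the growth measure.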
# Pf growth 96h: inhibits malaria parasite growth, 96 h | Potency, µM (top dose mostly 28.7 µM), most hits filed as inhibitors | P. falciparum luciferase reporter growth, 96 h | 6.9% of 320,000 active
#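 Two parasite generations (96 h, 37 C, 5% CO2) of compound exposure in infected erythrocytes (0.05% parasitemia, 2% hematocrit). Luciferase-reporter P. falciparum; decreased luminescence indicates inhibited growth, aimed at apicoplast-acting delayed death.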
# HCMV inh: blocks human cytomegalovirus replication | HFF cells, HCMV-luciferase reporter, 72 h; stronger effect = lower value | activity change, negative = inhibition, % at 57.5 µM | 4.5% of 410,000 active | AID 1259415; in the data active means activity change below about -60%; inconclusive means no clear call, values can overlap the other calls; inactive means above about -39%
#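 After 16 h attachment at 37C, HFF cells received test compound and HCMV-luciferase (1 PFU/cell); reporter luminescence read 72 h later, data normalized against buffer-only and known inhibitor Salinomycin.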
# HCV inhibitor: inhibitors of hepatitis C virus infection. 3.4% of 340,000 active. Potency, µM (doses to about 41.8 µM), hits mostly inhibitors. Huh7.5.1 HCVcc-Cre infection, luciferase reporter, 44 h
#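 Seed cells (1,000/well) for 4 h; treat with compound and infect with HCVcc-Cre, moi about 0.5. Incubate 44 h, then detect luciferase activity.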
# A number is an active result; i = inactive; ? = inconclusive; nt = not tested or not shown; [ ] = remark or other dose. Rows were chosen to be rich in hits. Some 13% of all compounds tested hit in one or more screens of this group. Unless noted, the call rests on the fitted dose curve; in most records, active means well fitted inhibition curve with a large enough effect; inconclusive means small, poorly fitted or top-dose-only effect, or another doubt; inactive means no such curve, though single readings can be large or run the other way.
SMILES,Pf growth 48h,Pf growth 96h,HCMV inh,HCV inhibitor
COc1cc(O)c(C(CCN2CCCC(C)C2)c2ccc3c(c2)OCO3)c(OC)c1 (stereo unspecified),0.66µM,0.59µM,i,?
CC(=O)N1CCN(c2csc3ccc(Br)cc3c2=O)CC1,nt,nt,i,nt
O=C(CCc1ccc(S(=O)(=O)N2CCOCC2)cc1)Nc1nc(COc2ccccc2)cs1,12µM,nt,-93,?
COc1ccc(Cn2cccc(NC(=O)Nc3ccc(F)cc3)c2=O)cc1,i,i,?,?
CCC(=O)N1CCN(c2nc3c(C)cccc3s2)CC1,nt,nt,i,nt
O=C(COc1ccccc1)Nc1nc(-c2ccc(S(=O)(=O)N3CCOCC3)cc2)cs1,?,nt,i,?
CCN(CC)CCCNC(=O)C1CCN(S(=O)(=O)CC)CC1,nt,nt,i,nt
Cc1ccc(NC(=O)c2ccccc2OCC(=O)Nc2ccccc2F)cc1S(=O)(=O)N(C)C,9.3µM,7.4µM,i,?
COc1ccc(S(=O)(=O)NN(C)C(=O)c2nn(-c3ccccc3)ccc2=O)cc1,?,5.86µM,i,i
O=C(COc1cc(O)c2c(=O)cc(-c3ccccc3)oc2c1)c1ccccc1,i,i,i,i
O=S(=O)(NCC(c1cccnc1)N1CCc2ccccc2C1)c1ccccc1 (stereo unspecified),i,i,i,i
Cc1ccc(S(=O)(=O)c2nnn(CC(=O)Nc3ccccc3C)c2N)cc1C,nt,nt,i,nt
O=[N+]([O-])c1cc(Br)c(Nc2ccccc2)c([N+](=O)[O-])c1,0.52µM,i,-85,?
CCOC(=O)c1cn(CC)c2cc3c(cc2c1=O)OCO3,i,?,i,i
O=C(c1ccc2c(c1)N(Cc1ccccc1)C(=O)c1ccccc1S2(=O)=O)N1CCc2ccccc21,nt,nt,i,nt
O=C(Nc1ccc(-c2noc(CCc3ccccc3)n2)cc1)c1ccco1,?,?,-88,?
CCCC(C(=O)Nc1ccc(S(=O)(=O)Nc2ncccn2)cc1)c1ccccc1 (stereo unspecified),i,i,i,i
COc1cc(CNC(=O)c2cnc3c(-c4cccc(C)c4)c(C)nn3c2C)cc(OC)c1OC,nt,nt,i,nt
Cc1cc(C)nc(/N=C(\N)Nc2ccc(S(N)(=O)=O)cc2)n1,?,i,i,i
O=C(Nc1cccc2ccccc12)c1ccc(Cn2cc(Cl)cn2)cc1,?,13.1µM,i,i
CCCCCCC(c1c(C)n(C)n(-c2ccccc2)c1=O)c1c(C)n(C)n(-c2ccccc2)c1=O,13.1µM,i,i,?
CN(CC(=O)Nc1cc(S(=O)(=O)N2CCCC2)ccc1Cl)Cc1ccc2c(c1)OCO2,8.3µM,?,?,6.3µM
CCC(=O)Nc1nc2ccccc2n1Cc1ccccc1Cl,3.29µM,2.94µM,?,?
CC(OC(=O)c1cccc(NS(C)(=O)=O)c1)C(=O)Nc1ccc2c(c1)OCO2 (stereo unspecified),i,i,i,7.08µM
Nc1c(C(=O)Nc2ccc(F)cc2)sc2nc(-c3ccco3)ccc12,i,i,i,?
SMILES,Pf growth 48h,Pf growth 96h,HCMV inh,HCV inhibitor
O=C(CS(=O)(=O)c1cn(Cc2ccccc2Cl)c2ccccc12)N1CCOCC1,i,i,i,i
COc1ccc(N(CC(=O)Nc2cccc(C(C)=O)c2)S(=O)(=O)c2ccc(NC(C)=O)cc2)cc1,i,?,i,i
O=C(CSc1oc(-c2ccco2)nc1S(=O)(=O)c1ccc(Cl)cc1)c1ccc(Cl)cc1,nt,nt,i,nt
Cc1ccc2c(cnn2C(=O)CCC(=O)NCc2cccc(Br)c2)c1,i,2.62µM,i,i
COc1cccc(OC)c1C(=O)NC(=S)Nc1cc(-c2nc3ccccc3[nH]2)ccc1Cl,4.1µM,?,i,?
CCN(c1ccc(Cl)cc1)S(=O)(=O)c1nnc(NC(=O)C2CCCCC2)s1,nt,nt,-64,nt
CC(Sc1nc(-c2ccc(F)cc2)cs1)C(=O)N1c2ccccc2CC1C (stereo unspecified),?,i,i,22µM
CC(/C=C/c1cccc([N+](=O)[O-])c1)=N/NC(=O)c1cccnc1,i,?,-61.7,i
Cn1cccc1Cc1nnc(SCC(=O)Nc2ccccc2)n1-c1ccc(F)cc1,?,i,i,i
Cc1nn(C)cc1CNCc1ccc(OCC(O)CN(C)Cc2ccccc2)cc1 (stereo unspecified),?,i,i,?
CCOc1ccc(C(=O)Nc2nnc(SCc3cc(=O)n4ccccc4n3)s2)cc1,nt,nt,i,nt
COC(=O)c1nnn(CC(=O)Nc2c(C)cccc2C)c1N,nt,nt,i,nt
C=C1CCC[C@]2(C)C[C@H]3OC(=O)C(CNC(C)CCCC(C)C)[C@H]3CC12 (stereo partly specified),nt,?,-68,?
O=C1C2CCCN2C(=S)N1c1cc(Cl)ccc1Cl (stereo unspecified),?,?,i,i
CC(C)CN(CCNC(=O)c1cn(C)c2ccc(S(=O)(=O)N3CCOCC3)cc2c1=O)CC(C)C,nt,nt,i,nt
O=C(CCCn1c(SCC(=O)c2ccc(O)c(O)c2)nc2ccccc2c1=O)NCC1CCCO1 (stereo unspecified),9.3µM,?,i,?
Cc1ccc(Cl)cc1-n1ncc2c(NCCC3=CCCCC3)ncnc21,nt,nt,i,nt
CC(C)(C)C(=O)NCC12C=CC(O1)C1C(=O)N(c3ccccc3)C(=O)C12 (stereo unspecified),i,2.08µM,i,i
OC[C@@H]1CN(Cc2ccc(-c3ccccc3)cc2)C[C@H](n2cnc3c(NCc4ccc(F)cc4)ncnc32)O1,nt,nt,-85,nt
CC1CCCC(C)N1/N=C/c1ccc(Cl)cc1 (stereo unspecified),nt,i,i,11µM
CC1=C(c2ccc(C)c(C)c2)S(=O)(=O)N=C1N1CCC(C(=O)NCCc2ccco2)CC1,nt,nt,i,nt
COc1cc(C2Oc3ccccc3C=C2[N+](=O)[O-])cc(OC)c1OC (stereo unspecified),?,?,-104,?
CC(=O)Nc1nc2ccccc2n1Cc1ccccc1C,7.38µM,i,?,?
COC(=O)[C@@]1(Cc2ccc(OC)cc2)[C@H]2c3cc(C(=O)N4CCCC4)n(Cc4ccc(S(C)(=O)=O)cc4)c3C[C@H]2CN1C(=O)c1ccccc1,nt,nt,-65.5,nt
Cc1ccc(C)c(N/C(N)=N/c2nc(C)cc(C)n2)c1,11.7µM,?,i,?
Cc1ccccc1N1CCN(C2CCCN(C(=O)c3csc(C(C)C)n3)C2)CC1 (stereo unspecified),i,?,?,nt
O=c1[nH]c(=O)n(Cc2ccco2)c2c1C(C(F)(F)F)(C(F)(F)F)N=C(CCc1ccccc1)N2,?,2.3µM,i,?
